Structures are written as SMILES. Out of some 370,000 compounds screened, about 3,000 (0.81%) were called active. The list comes from a sample in which actives are over-represented; it also holds similar structures and randomly drawn compounds. Values without a mark were called inactive.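 The calls were made as follows: active = activity above about 14% (limit read from the data; passing the limit was not always enough); inactive = the rest.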

The target of this assay is Nuclear receptor subfamily 1 group D member 1 (Homo sapiens) (UniProt P20393). The assay is described as follows: modulators of Rev-erb alpha DNA binding, primary screen, biochemical, FITC-DNA, fluorescence polarization, uHTS (AID 1259318).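 Also: 0% = DMSO wells with 35 nM protein and 100% = DMSO wells with 750 nM protein.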 The conditions noted are these: Rev-erbα–FITC-DNA binding, 90 min, at 10 µM, active compounds read high.
Chain of Nuclear receptor subfamily 1 group D member 1 (Homo sapiens) (P20393 whole entry, looked up): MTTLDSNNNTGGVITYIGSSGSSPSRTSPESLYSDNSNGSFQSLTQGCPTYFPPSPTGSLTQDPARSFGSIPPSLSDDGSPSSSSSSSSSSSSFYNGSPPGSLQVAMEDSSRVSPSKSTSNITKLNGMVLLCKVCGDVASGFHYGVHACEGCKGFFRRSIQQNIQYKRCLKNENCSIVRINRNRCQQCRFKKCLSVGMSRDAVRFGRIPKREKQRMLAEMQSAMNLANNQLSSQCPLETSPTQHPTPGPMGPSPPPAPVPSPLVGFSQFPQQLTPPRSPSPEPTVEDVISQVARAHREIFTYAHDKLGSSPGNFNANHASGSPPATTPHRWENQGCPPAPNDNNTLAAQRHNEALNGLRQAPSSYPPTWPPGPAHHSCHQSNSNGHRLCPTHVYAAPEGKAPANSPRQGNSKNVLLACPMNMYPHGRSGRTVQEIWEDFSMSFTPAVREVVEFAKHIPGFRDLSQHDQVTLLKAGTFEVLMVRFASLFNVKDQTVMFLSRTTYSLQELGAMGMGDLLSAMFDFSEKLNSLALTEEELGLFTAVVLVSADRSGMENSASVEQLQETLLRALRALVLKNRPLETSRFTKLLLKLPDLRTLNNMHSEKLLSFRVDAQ
For the compound `CCN(CC)S(=O)(=O)c1cccc(NC(=O)c2ccc(S(=O)(=O)N3CCCC3)cc2)c1`, the activity is 5.55%.
For `O=C(CSc1ncnc2c1oc1ccccc12)NC1CCCC1` the value was -1.38%; for `Cc1cc(C)c2c(-c3ccc(F)cc3)c(C#N)c(=O)n(C)c2n1`, 56.8% (active).
The value for `COC(=O)c1ccc(CN2CCCC(C(=O)Nc3cccc(-n4cnnn4)c3)C2)cc1` (centres undefined) was 1.49%; that for `Cc1ccccc1NC(=O)C1CCN(c2ncccn2)CC1` was 4.79%; that for `NC(N)=Nc1nc2ccc(Br)cc2c(=O)[nH]1` was 20.6% (active).
`O=C(CS(=O)(=O)c1cn(Cc2cccc(F)c2)c2ccccc12)N1CCCCC1`: the activity is -9.9%.
On to `O=C(CNC(=O)c1ccc(Cl)cc1Cl)NCC(=O)Nc1ccccc1N1CCOCC1`, for which the activity was -3.17%.
As for `CCCCCCCCCc1ccc(OCCOCCOCCOCCOCCOCCOCCOCCOCCO)cc1`, the activity was 2.2%.
For `CCOc1ccc(NC(=O)CN(C)C(=O)CCSc2ccc(F)cc2)cc1OCC` the value was -6.91%.
The value for `COC(=O)c1ccc(N2CCOCC2)c(NC(=O)c2ccc(Br)o2)c1` was -3.88%; that for `CCNC(=O)C1(C)CCCN(C(=O)c2c(C)noc2C)C1` (centres undefined) was -9.88%; that for `Clc1ccc(Cl)c(Oc2ccc(Oc3nc(Cl)ccc3Cl)cc2)n1` was -2%.
For the compound `O=C(c1cccc(C(F)(F)F)c1)N1CC[C@H]2[C@H](CCCN2Cc2cc(F)cc(F)c2)C1`, the activity is 0.92%.
The value for `CN1CCc2nc(SC(C(=O)O)c3ccccc3)c(C#N)c(-c3cccs3)c2C1` (centres undefined) was -2.52%.
The value for `NC(=O)CCCC1=NS(=O)(=O)c2ccccc2N1` was -0.09%; that for `CCN(CC)c1ccc(/C=N/NC(=O)CNC(=O)c2cccs2)cc1` was 0.7%; that for `Cc1ccn2c(=O)nc(SCC(=O)NCc3ccc(F)cc3)nc2c1` was 10.3%.
For `c1ccc2c(c1)nnn2-c1ccncc1` the value was 1.17%.
Take `COC(=O)C(C)Sc1ccc2nnc(-c3cccc(F)c3)n2n1` (centres undefined): the activity was 1.26%.
For `Cc1cc(Br)cn2c(Cc3ccccc3C(F)(F)F)c(-c3ccc(Cl)cc3)nc12` the value was 24.8% (active); for `COc1ccc(CN(C(=O)CSc2nnc(-c3ccc(OC)c(OC)c3)o2)c2ccc(F)cc2)cc1`, 4.8%; for `CCOc1ccc(C(=O)Nc2nccs2)cc1[N+](=O)[O-]`, 13.7%.
With `O=C(Nn1cnc2ccccc2c1=O)c1ccc(F)cc1Cl`, the activity was -3.38%.
For `CCCCCCCCCCCCCCCCO` the value was 2.41%.
For `COc1cc(OC)cc(-c2nc(=S)n3ccsc3n2)c1` the value was 14.2% (active).

Source of the values: PubChem BioAssay AID1259318 (Sanford-Burnham Center for Chemical Genomics, 2017).
